This is a sample that favours compounds with a hit; in the whole collection about 9% have one here.
ALOX12 inh: Primary qHTS assay for inhibitors of human arachidonate 12S-lipoxygenase (ALOX12): Round 2; Polyunsaturated fatty acid lipoxygenase ALOX12 (Homo sapiens), P18054; purified 12hLO, xylenol orange hydroperoxide absorbance; Potency, µM (series often up to 108 µM), inactives show at the top dose activity change, negative = inhibition, actives largely listed as inhibitors; actives 1.1% (n = 580,000); AID 1671190, 2021; also: potency is read from the fitted curve at half-maximal effect; % is scaled to controls: 0 for no effect and ±100 for the full control effect
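Purified human 12hLO (150 nM final) in 25 mM Hepes, 0.01% Triton X-100, pH 7.0 was preincubated 15 min at room temperature with compound. Then 40 uM arachidonic acid was added, 30 min. Hydroperoxide was read by Fe-XO absorbance ratio 573/405 nm.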
JMJD2A Tudor inh: qHTS Assay for Inhibitors of JMJD2A-Tudor Domain; Potency, µM (highest dose often 114 µM), for the others: at the highest dose activity change, negative = inhibition, actives largely listed as inhibitors; AID 504339, 2011; actives 4.4% (n = 390,000); AlphaScreen JMJD2A-Tudor / H3K4me3 peptide binding; Lysine-specific demethylase 4A (Homo sapiens), O75164; also: potency is read from the fitted curve at half-maximal effect; % is scaled to controls: 0 for no effect and ±100 for the full control effect; nearly all actives have a fitted effect of over 50% in size
G9a inh-1: qHTS Assay for Inhibitors of Histone Lysine Methyltransferase G9a. Histone-lysine N-methyltransferase EHMT2 (Homo sapiens), Q96KQ7. Potency, µM (highest dose often 102 µM), inactives show at the highest dose activity, negative = inhibition, actives largely listed as inhibitors. actives 8.8% (n = 350,000). G9a H3K9 monomethylation, AlphaScreen, 2 h; also: potency is read from the fitted curve at half-maximal effect; % is scaled to controls: 0 for no effect and ±100 for the full control effect; nearly all actives have a fitted effect of over 75% in size
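Compounds were preincubated with 20 nM G9a for 15 min, after which biotinylated H3K9 peptide (500 nM) and SAM (20 uM) started a 2 h room-temperature reaction. Monomethylated product was quantified by antibody-based AlphaScreen chemiluminescence.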
BAZ2B block: qHTS Assay for Inhibitors of BAZ2B; actives 4.4% (n = 360,000); Bromodomain adjacent to zinc finger domain protein 2B (Homo sapiens), Q9UIF8; AlphaScreen BAZ2B-H3K14Ac peptide displacement; Potency, µM (series often up to 114 µM), for the others: top-dose activity change, negative = inhibition, most hits filed as inhibitors; AID 504333, 2011; also: potency is read from the fitted curve at half-maximal effect; % is scaled to controls: 0 for no effect and ±100 for the full control effect; nearly all actives have a fitted effect of over 60% in size
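Multi-concentration screen (max 110 uM) measuring displacement of acetylated histone H3 peptide from BAZ2B by AlphaScreen, using 50 nM protein, 50 nM peptide and 10 ug/mL streptavidin donor plus Ni-chelate acceptor beads.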
HP1b chromo inh: HTS for Inhibitors of HP1-beta Chromodomain Interactions with Methylated Histone Tails; Chromobox protein homolog 1 (Homo sapiens), P83916; AlphaScreen HP1-beta / biotin-H3K9me3 peptide binding; Potency, µM (titrated, usually from 114 µM), without a hit: top-dose activity change, negative = inhibition, most hits filed as inhibitors; actives 0.56% (n = 390,000); AID 540317, 2011; also: potency is read from the fitted curve at half-maximal effect; nearly all actives have a fitted effect of over 70% in size
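HP1-beta protein (50 nM final) preincubated 30 min at room temperature with biotinylated H3(1-18)K9me3 peptide (50 nM) in PBS pH 7.4, 0.01% Tween-20, then compound added for 30 min. AlphaScreen streptavidin donor/nickel chelate acceptor beads (10 ug/mL final), 30 min dark, luminescence read.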
PLK1 PBD block: qHTS for Inhibitors of PLK1-PDB (polo-like kinase 1 - polo-box domain): Primary Screen | Serine/threonine-protein kinase PLK1 (Homo sapiens), P53350 | Plk1 PBD binding of FITC phosphopeptide, fluorescence polarization | Potency, µM, for inactives: max response, negative = inhibition, hits mostly inhibitors | actives 2.8% (n = 360,000) | AID 720504, 2013; also: potency is read from the fitted curve at half-maximal effect; series mostly up to about 57 µM; % is scaled to controls: 0 for no effect and ±100 for the full control effect; nearly all actives have a fitted effect of over 65% in size
JMJD2E inh-1: Inhibitors of Human Jumonji Domain Containing 2E (JMJD2E): 8HQs - Round 1 | shares compounds with BAZ2B block | Potency, µM (series often up to 57 µM), for inactives: at the highest dose activity, negative = inhibition, usual class: inhibitors | actives 89% (n = 130) | JMJD2E demethylase, FDH-coupled NADH fluorescence
ME-1 growth: qHTS Assay for Compounds Blocking the Interaction Between CBF-beta and RUNX1 for the Treatment of Acute Myeloid Leukemia: ME-1 cellular proliferation; shares compounds with BAZ2B block; ME-1 cell proliferation, ATP luminescence, 48 h; AID 504370, 2011; Potency, µM (titrated, usually from 56.1 µM), inactives show at the highest dose activity change, negative = inhibition, actives largely listed as inhibitors; actives 20% (n = 140)
JMJD2E inh-2: Confirmation qHTS Assay for Inhibitors of Human Jumonji Domain Containing 2E (JMJD2E) | shares compounds with JMJD2A Tudor inh | Recombinant JMJD2E, FDH-coupled NADH fluorescence (FDH is formaldehyde dehydrogenase) | Potency, µM (highest dose often 56.8 µM), without a hit: at the highest dose activity change, negative = inhibition, most hits filed as inhibitors | actives 93% (n = 140) | AID 2677, 2010
FDH counter: Counterscreen for JMJD2E Inhibitors: qHTS Assay for Inhibitors of Formaldehyde Dehydrogenase (FDH); FDH enzyme assay, NADH fluorescence kinetic; Potency, µM (doses to about 56.7 µM), for inactives: top-dose activity, negative = inhibition, most hits filed as inhibitors; shares compounds with JMJD2A Tudor inh; actives 10% (n = 140)
G9a inh-2: qHTS Assay for Inhibitors of Histone Lysine Methyltransferase G9a: Hit Confirmation | G9a H3K9 monomethylation, AlphaScreen, 2 h | actives 89% (n = 370) | AID 588344, 2011 | shares compounds with JMJD2A Tudor inh | Potency, µM, usual class: inhibitors; also: potency is read from the fitted curve at half-maximal effect; nearly all actives have a fitted effect of over 65% in size
Numbers without * were called inactive; ! = not confirmed by another sample; [ ] = dose if it differs, or a comment. Calls follow the shape of the dose curve; as a rule, active = well fitted curve in the direction sought with a large enough effect; inconclusive = small, poorly fitted or top-dose-only effect, or another doubt; inactive = no such curve, though single readings can be large; an effect the other way counts as inactive or inconclusive.

Screening Cc1ccc2[nH]c(C)c(CCNCc3ccco3)c2c1 returned ALOX12 inh -9.8%, JMJD2A Tudor inh inconclusive, G9a inh-1 inconclusive, BAZ2B block inconclusive, HP1b chromo inh -9.3%[57 µM] and PLK1 PBD block -11.3%.
Screening CC(C)(C)NC(=O)N1[C@H]2CC[C@@H]1c1cnc(-c3ccccc3)nc1C2 returned ALOX12 inh -2.2%.
Screening CN(N=O)c1ccc(O)c(O)c1 returned G9a inh-1 0.501µM* and ME-1 growth -15.9%.
`Cn1c(CNC(=O)c2ccco2)nnc1SCC(=O)N1c2ccccc2Sc2ccccc21` gave ALOX12 inh 4.1%, JMJD2A Tudor inh -7.4%, G9a inh-1 inconclusive, BAZ2B block -35.0%, HP1b chromo inh 20.6%, PLK1 PBD block -4.8% and G9a inh-2 1*.
Screening Cc1ccc(-c2nc3ccccc3c(=O)n2-c2cc(C)ccn2)cc1 returned ALOX12 inh -26.2%, JMJD2A Tudor inh 3.2%, G9a inh-1 -7.0%, BAZ2B block 9.6%, HP1b chromo inh 25.2% and PLK1 PBD block -4.1%.
`COc1ccc2c(c1)c(C(=O)CN1CCN(C)CC1)c(C)n2Cc1ccccc1` gave ALOX12 inh inconclusive, JMJD2A Tudor inh -33.6%, G9a inh-1 inconclusive, BAZ2B block -6.1%, HP1b chromo inh -7.7% and PLK1 PBD block -8.8%.
COc1cc(C2NCc3ccccc3-n3cccc32)ccc1O (stereo unspecified) was read as ALOX12 inh inconclusive, JMJD2A Tudor inh -27.6%, G9a inh-1 -14.3%[59 µM], BAZ2B block -31.9%, HP1b chromo inh -3.0% and PLK1 PBD block -2.0%.
`COc1ccc(OCC(=O)N2CCN(Cc3ccc(SC)cc3)CC2)cc1` gave ALOX12 inh inconclusive, JMJD2A Tudor inh 2.51µM*, G9a inh-1 2.24µM*, BAZ2B block 50.1µM*!, HP1b chromo inh inconclusive, PLK1 PBD block inconclusive and G9a inh-2 32.4*.
CN(C)C(=O)Oc1ccc(OCc2n(C)c3ccccc3[n+]2C)cc1 was read as ALOX12 inh -24.3%, JMJD2A Tudor inh -5.5%, G9a inh-1 inconclusive, BAZ2B block 0.2%, HP1b chromo inh 7.3% and PLK1 PBD block 0.0%.
`CN1Cc2ccccc2[C@@H]2c3cccc4[nH]cc(c34)C[C@H]21` gave ALOX12 inh 37.6%, G9a inh-1 12.6µM* and ME-1 growth 11.2µM*.
Cc1ccc(C)c(OCC(=O)N2CCN(Cc3ccc4c(c3)OCO4)CC2)c1 was read as ALOX12 inh 80.2%, JMJD2A Tudor inh -15.3%, BAZ2B block inconclusive, HP1b chromo inh 15.7% and PLK1 PBD block 4.1%.
`CN1CC[C@]2(C)c3cc(O)ccc3N(C)[C@@H]12` gave G9a inh-1 8.91µM*, JMJD2E inh-2 10µM* and FDH counter inconclusive.
`NC(Cc1cc(O)c(O)cc1O)C(=O)O` (stereo unspecified) gave ALOX12 inh inconclusive, G9a inh-1 0.447µM*, BAZ2B block 0.891µM* and ME-1 growth -12.8%.
`O=C(O)c1ccc(O)c2ncc(N3CCNCC3)cc12` gave JMJD2E inh-1 4.08µM*, JMJD2E inh-2 inconclusive and FDH counter -36.4%.
For CC[n+]1c(-c2ccccc2)c2cc(N)ccc2c2ccc(N)cc21 the results were ALOX12 inh inconclusive, JMJD2A Tudor inh inconclusive, G9a inh-1 12.6µM*, HP1b chromo inh inconclusive, PLK1 PBD block -11.7% and ME-1 growth 10µM*.
`NCCc1cc(O)c(O)cc1O` gave ALOX12 inh inconclusive, JMJD2A Tudor inh 10µM*, G9a inh-1 -143.0%[2.33 µM], HP1b chromo inh 28.2µM*, PLK1 PBD block 15µM* and ME-1 growth inconclusive.
Screening CCCn1c(C)c(C(=O)c2cccc3ccccc23)c2ccccc21 returned ALOX12 inh -22.8%, JMJD2A Tudor inh -18.0%, G9a inh-1 -33.8%[59 µM], BAZ2B block -3.5%, HP1b chromo inh 28.8% and PLK1 PBD block -1.4%.
`COC(=O)C1=C(c2ccc(F)cc2OCc2ccccc2)C[C@@H]2CC[C@H]1N2C(=O)NCc1ccc(Br)cc1` gave ALOX12 inh -10.8%, JMJD2A Tudor inh -7.9%, G9a inh-1 8.4%[0.501 µM], BAZ2B block 1.7%, HP1b chromo inh 37.7% and PLK1 PBD block -4.0%.

Bioassay records (PubChem)
